{"source": "the supplement of paper PMC6555819", "data": [{"tested_on": "RXRa homodimer (NR concentration 180 nM)", "assay": "PBM binding z-score (relative to random genomic background probes); higher = stronger binding; sequences stand for … in GC…GCGATTGACAGCGTAGAATGAAGG", "how_it_was_run": "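Antibodies against each partner of ligand-free nuclear receptor dimers (one per run) detected binding on custom Agilent 4×180K protein-binding microarrays after 1 h incubation. The double-stranded probes had 34-nt variable regions carrying direct-repeat seeds, single-nucleotide variants, half-site ablations and random human genomic background sequences. Binding z-scores, from regression-normalized fluorescence, use the random background probes as reference.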", "values": [{"sequence": "CGAACTAGGGCATCCAGGACAGTGAATACATTGA", "PBM binding z-score": 0.135}, {"sequence": "TCGAATAGGTTAGTCGGGGCATTCAGCCAACATA", "PBM binding z-score": 0.583}, {"sequence": "TCTGGGAGGACACGAAAGGTCAGAGCTCGACATC", "PBM binding z-score": 4.23}, {"sequence": "CCGAGTAGGTTATGGGGCATACAGGCAACGGTGA", "PBM binding z-score": 0.691}, {"sequence": "CAGCCTAGGTCAGGGCCAGTTTAGGAGGAACGTT", "PBM binding z-score": 1.63}, {"sequence": "TAGCCTAGGTCAAGGGCCAGTATACCACGCGAAC", "PBM binding z-score": 3.58}, {"sequence": "ACTAGTTGGTCAGCTGAGGTCATACACAATTCGG", "PBM binding z-score": 3.86}, {"sequence": "CGTCCAAGGTCAAGGTCAGTCAAAGAGACTCGAA", "PBM binding z-score": 6.7}, {"sequence": "AGTCAAAGTTCGTCTAGGTAACGTAAGATATGCT", "PBM binding z-score": 1.39}, {"sequence": "CGTTAAAGTTCAACTAAGGTAACGTAAAGCACGC", "PBM binding z-score": 4.25}, {"sequence": "ACTTACGGGTCAACGAGGGTATAGCACGCGTATA", "PBM binding z-score": 5.63}, {"sequence": "ATCTCTAAGTAAAGATAGTTCAGTGAATGCAAAT", "PBM binding z-score": 0.538}, {"sequence": "GATACAGGGTCAGCTAGAGGCTAGAGTATGGAAA", "PBM binding z-score": 4.23}, {"sequence": "CCAGACAGGTGAGAAGGGAACTCAGCCTCGATTA", "PBM binding z-score": 0.0773}, {"sequence": "CCTGCTAAGTCAATGGTCAGCTAAAGCAGCTCGC", "PBM binding z-score": -0.263}, {"sequence": "CTACCAAGGTGAACAAGGTCGCTGATTACTATTC", "PBM binding z-score": 1.8}, {"sequence": "CCTGCTAGGTCATGATCAGCTAATCTACAGTATG", "PBM binding z-score": 2.85}, {"sequence": "TCTAGCAGGACAGAGGGTCACTCAAGAGGTACGG", "PBM binding z-score": 2.48}, {"sequence": "ACTAGCAGGCCAAGTTTGGTTCACTCAAACAAAG", "PBM binding z-score": -0.193}, {"sequence": "ATCTCTAGCTAACAAGTTCAGTGAAAGAGAGGAC", "PBM binding z-score": 0.529}, {"sequence": "TCTATCAGGCCAGAGGGTCACTCAAGAGGTACGG", "PBM binding z-score": 2.56}, {"sequence": "GTACCAAGGTGCATAGGTCGTTGATGAGTAGGCG", "PBM binding z-score": 1.3}, {"sequence": "GCTATTACTTGAAAGGGCAACCGAATGATTCTCG", "PBM binding z-score": 0.965}, {"sequence": "TGTCAAAGTTCAGAGGTAACGTAAGTATCCACAC", "PBM binding z-score": 4.22}, {"sequence": "TGGAGTAGGTTAGGGGCATTCAGAATGGCGTCGA", "PBM binding z-score": 0.803}, {"sequence": "CCTTACGGGTCACTCCAGTTTATAGCATCGGAGT", "PBM binding z-score": 3.83}, {"sequence": "CCGTCTGGGGCAGAAAGGTTACCATACCATCCGG", "PBM binding z-score": 1.37}, {"sequence": "CCTAGTTGGTCAGGAGGGCACACACCGGATATGA", "PBM binding z-score": 0.657}, {"sequence": "TCTATTCGTTGATTAGGGCAACCGAAACAGCGGA", "PBM binding z-score": 0.477}, {"sequence": "GCTGCTAGGTCCGGTTGGTCAGCTAACGGGTACG", "PBM binding z-score": -0.726}, {"sequence": "GGAACGAGGGCAAAGTGGATAGCATCTGTCGACG", "PBM binding z-score": 1.21}, {"sequence": "GCTAGCAGGCCATTTGGGTCTCTCAATGACGGGC", "PBM binding z-score": -0.294}, {"sequence": "ATCGAAAGTTCGAAGGTGAGTATACCCACCCGAA", "PBM binding z-score": 2}, {"sequence": "AGAATGAGGTTATTAAAATCAGGGAATTGCGGTC", "PBM binding z-score": 1.43}, {"sequence": "ATCTCTAGGTAACAAGTTCAGTGGAAGAGAGGAC", "PBM binding z-score": 0.888}, {"sequence": "GGAACGAGGGCAAAGTTGAAAGCATCTGTCGACG", "PBM binding z-score": 2.88}, {"sequence": "TCTTTTAGATCAAAGGTTAAGAAAGCCGAAGCCT", "PBM binding z-score": 2.81}, {"sequence": "AGAGCGAGGGCACGCTGAGTTGATAGCAGAGTAG", "PBM binding z-score": 1.06}, {"sequence": "ACTCGGAGGACAAAGGTCTGAGCTACGCCAGTGA", "PBM binding z-score": 0.0538}]}]}
